Structures are written as SMILES. Several values for one entry are separate records, joined by “and”; a condition that tells them apart may be missing. Identical values can stand only once. Records with an inconclusive call do not appear. Values without a mark were called inactive. Activity calls are given as the source filed them. Unless noted, calls follow the shape of the dose curve; as a rule, active = well fitted curve in the direction sought with a large enough effect in the repeat runs; inconclusive = weak or mixed curves; inactive = no such curve, though single readings can be large; an effect the other way counts as inactive or inconclusive.

Test [1] in a line: qHTS assay to identify small molecule antagonists of the glucocorticoid receptor (GR) signaling pathway - cell viability counter screen (AID 720693). Also: nearly all actives have a fitted effect of over 55% in size. Also: potency is read from the fitted curve at half-maximal effect. The note with it: GR-bla HeLa viability, CellTiter-Glo luminescence, 18 h, with 5 nM dexamethasone present; series mostly up to 58.5 µM.
A short description of test [2]: qHTS assay for identifying genotoxic compounds that show differential cytotoxicity against isogenic chicken DT40 cell lines with known DNA damage response pathways - wild type cell line (AID 743012). Also: nearly all actives have a fitted effect of over 60% in size. Also: potency is read from the fitted curve at half-maximal effect. The note with it: DT40 wild type chicken cells viability, CellTiter-Glo, 40 h; series mostly up to 68.4 µM. In short, it runs like this:
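Viability of DNA repair-proficient chicken DT40 cells was assessed by CellTiter-Glo luminescence following 40 h compound exposure at 37 C/5% CO2.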

A short description of test [3]: qHTS assay for identifying genotoxic compounds that show differential cytotoxicity against isogenic chicken DT40 cell lines with known DNA damage response pathways - Rev3 mutant cell line (AID 743014). Also: nearly all actives have a fitted effect of over 55% in size. Also: potency is read from the fitted curve at half-maximal effect. The note with it: chicken DT40 Rev3-/- viability, CellTiter-Glo, 40 h; series mostly up to 68.4 µM.
Test [4] can be described thus: qHTS assay for identifying genotoxic compounds that show differential cytotoxicity against isogenic chicken DT40 cell lines with known DNA damage response pathways - Rad54/Ku70 mutant cell line (AID 743015). Also: nearly all actives have a fitted effect of over 60% in size. Also: potency is read from the fitted curve at half-maximal effect. The note with it: DT40 Rad54/Ku70 mutant viability, CellTiter-Glo, 40 h; series mostly up to 66.8 µM.
A short description of test [5]: qHTS assay to identify small molecule antagonists of the androgen receptor (AR) signaling pathway - cell viability counter screen (AID 743033; also: nearly all actives have a fitted effect of over 45% in size). The note with it: AR-bla HEK293 viability, CellTiter-Glo luminescence, 16 h; series mostly up to 58.5 µM.
A short description of test [6]: qHTS assay to identify small molecule antagonists of the androgen receptor (AR) signaling pathway using the MDA cell line - cell viability counter screen (AID 743041; also: nearly all actives have a fitted effect of over 45% in size; also: potency is read from the fitted curve at half-maximal effect). The note with it: MDA-kb2 viability, CellTiter-Fluor, 16 h, cells co-treated with R1881 androgen agonist; series mostly up to 70.3 µM. In short, it runs like this: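 In this qHTS counter assay, fluorescence intensity after CellTiter-Fluor addition indicated viability of MDA-kb2 AR-luc cells given compounds and R1881 for 16 h at 37C.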

Test [7] has as its target Androgen receptor (Homo sapiens) (UniProt P10275). Briefly: qHTS assay to identify small molecule antagonists of the androgen receptor (AR) signaling pathway (AID 743035; active = well fitted inhibition curve with a large enough effect in the signal ratio in the repeat runs, not every such curve was filed as active; the % refers to the signal ratio). The note with it: HEK293 AR-UAS-bla, R1881-stimulated, beta-lactamase FRET, 16 h; series mostly up to 58.5 µM. The method, boiled down: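 Reporter HEK293 cells were exposed to compounds and R1881 overnight (16 h, 37C); beta-lactamase activity was then quantified by FRET fluorescence.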

The target is the same in test [8]. Briefly: qHTS assay to identify small molecule antagonists of the androgen receptor (AR) signaling pathway using the MDA cell line (AID 743042; also: nearly all actives have a fitted effect of over 55% in size). The note with it: MDA-kb2 AR-luc, MMTV luciferase, R1881 antagonist, 16 h; series mostly up to 70.3 µM. The method, boiled down:
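MDA-kb2 cells (human breast carcinoma, stably carrying an MMTV-luciferase reporter responsive to AR and GR) were plated at 3,000 cells/well and preincubated 5 hr at 37C, then given compound plus R1881 agonist for 16 h. ONE-Glo luminescence was read.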
% is scaled to controls: 0 for no effect and ±100 for the full control effect.

Chain of Androgen receptor (Homo sapiens) (P10275 whole entry, looked up): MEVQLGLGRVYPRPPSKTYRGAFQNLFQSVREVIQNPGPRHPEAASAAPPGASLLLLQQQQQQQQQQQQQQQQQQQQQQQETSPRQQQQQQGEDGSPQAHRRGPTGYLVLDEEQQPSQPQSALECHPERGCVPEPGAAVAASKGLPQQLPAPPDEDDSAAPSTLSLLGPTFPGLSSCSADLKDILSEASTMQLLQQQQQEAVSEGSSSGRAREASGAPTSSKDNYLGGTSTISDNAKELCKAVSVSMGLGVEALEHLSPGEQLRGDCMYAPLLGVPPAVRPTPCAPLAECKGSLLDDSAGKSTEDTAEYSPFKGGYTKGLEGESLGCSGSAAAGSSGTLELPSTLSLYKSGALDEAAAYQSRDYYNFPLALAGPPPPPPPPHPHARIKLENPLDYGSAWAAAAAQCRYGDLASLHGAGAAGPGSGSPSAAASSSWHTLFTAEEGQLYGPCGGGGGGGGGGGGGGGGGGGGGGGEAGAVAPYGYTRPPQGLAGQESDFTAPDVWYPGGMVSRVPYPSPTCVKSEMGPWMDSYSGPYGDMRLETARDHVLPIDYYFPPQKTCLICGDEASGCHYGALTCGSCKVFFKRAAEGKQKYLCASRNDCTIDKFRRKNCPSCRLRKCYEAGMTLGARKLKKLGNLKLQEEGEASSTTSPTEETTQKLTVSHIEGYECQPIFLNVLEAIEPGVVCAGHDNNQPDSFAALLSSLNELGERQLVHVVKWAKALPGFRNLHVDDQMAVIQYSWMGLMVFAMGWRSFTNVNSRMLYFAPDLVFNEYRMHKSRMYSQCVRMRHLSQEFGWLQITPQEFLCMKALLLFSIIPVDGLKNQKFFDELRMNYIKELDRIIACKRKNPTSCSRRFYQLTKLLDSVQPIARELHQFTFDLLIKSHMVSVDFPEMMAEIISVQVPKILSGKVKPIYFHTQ

Regarding `O=C1CCc2ccc(OCCCCN3CCN(c4cccc(Cl)c4Cl)CC3)cc2N1`, the Potency result in test [1], in test [5] and in test [6] was “inactive” in each case. The Potency in test [2] is 5.96 µM (active); in test [3] it was 5.31 µM (active); in test [4], 6.68 µM (active).
Regarding `CNC(=O)c1ccccc1Sc1ccc2c(/C=C/c3ccccn3)n[nH]c2c1`, the Potency entry in test [1], in test [5] and in test [6] was “inactive” each time. The Potency in test [2] was 2.11 µM (active); in test [3] it was 2.37 µM (active); in test [4], 2.66 µM (active).
Take `CN(C)C(=O)COC(=O)Cc1ccc(OC(=O)c2ccc(N=C(N)N)cc2)cc1`: the Potency result in test [1], in test [2], in test [3], in test [4], in test [5] and in test [6] was “inactive” in each case.
Take `c1cnccn1`: the Potency result in test [1], in test [2], in test [3], in test [4], in test [5] and in test [6] was “inactive” throughout.
With `OCC(F)(F)F`, the Potency result in test [1], in test [2], in test [3], in test [4], in test [5] and in test [6] was “inactive” each time.
For `CC[N+](CC)(CC)CCOC(=O)C(C1CCCC1)C1CCCC1`, the Potency result in test [1], in test [5] and in test [6] was “inactive” each time. For the same molecule, the Potency in test [2] was 5.31 µM (active); in test [3] it was 11.9 µM (active); in test [4] it was 8.41 µM (active).
`CC1(C)CC(O)CC(C)(C)N1`: the Potency entry in test [1], in test [2], in test [3], in test [4], in test [5] and in test [6] was “inactive” in each case.
Consider `Cc1cc(-n2nc3ccc(Cl)cc3n2)c(O)c(C(C)(C)C)c1`, for which the Potency entry in test [1], in test [2], in test [3], in test [4], in test [5] and in test [6] was “inactive” each time.
For the molecule `C=CC(C)(CCC=C(C)C)OC=O` (configuration not stated), the Potency result in test [1], in test [2], in test [5] and in test [6] was “inactive” throughout. For the same molecule, the Potency in test [3] is 24.3 µM (active); in test [4], 54.5 µM (active).
For `O=C(O)O`, the viability change, negative = cytotoxic is 4.34% [at 7.04 µM] in test [1] and -5.91% [at 8.47 µM] in test [6]. Also, the activity change, negative = cytotoxicity is -8.76% [at 8.52 µM] in test [2], -2.06% [at 8.55 µM] in test [4] and -8.19% [at 7.04 µM] in test [5]. The activity, negative = cytotoxicity in test [3] is -2.82% [at 8.53 µM].
For `CCCCCCCCCCCCOC(=O)c1ccc(O)cc1`, the Potency in test [1] was 24.7 µM (active). Moreover, the Potency result in test [2], in test [3], in test [4], in test [5], in test [7] and in test [6] was “inactive” each time. Moreover, in test [8], the Potency result was “inactive”.
`O=C(O)CN(CCN(CC(=O)O)CC(=O)O)CC(=O)O`: the Potency result in test [1], in test [2], in test [4], in test [5] and in test [6] was “inactive” throughout. In addition, the activity, negative = cytotoxicity in test [3] was 5.28% [at 3.82 µM].
Regarding `Cc1ccc(C(=O)O)cc1`, the Potency entry in test [1], in test [2], in test [3], in test [4], in test [5] and in test [6] was “inactive” each time.
With `CCCCC(CC)COC(=O)CCCCC(=O)OCc1ccccc1` (configuration not stated), the Potency entry in test [1], in test [2], in test [3], in test [4], in test [5] and in test [6] was “inactive” in each case.
For `O=C(Oc1ccccc1)Oc1ccccc1`, the Potency result in test [1], in test [2], in test [3], in test [4], in test [5] and in test [6] was “inactive” throughout.
For `Cc1ccc(N/N=c2\c(=O)cc/c(=N\Nc3ccc(S(=O)(=O)O)cc3)c2=O)c(C)c1`, the Potency entry in test [1], in test [2], in test [3], in test [4] and in test [5] was “inactive” in each case. Further, the Potency in test [6] is 27.3 µM (active).
For `O=C(O)c1cc(=O)c2ccccc2o1`, the Potency result in test [1], in test [2], in test [3], in test [4], in test [5] and in test [6] was “inactive” in each case.
With `C#CC1(O)CC[C@H]2[C@@H]3CCC4=CCCC[C@@H]4[C@H]3CC[C@@]21C` (some centres not stated), the Potency entry in test [1], in test [5] and in test [6] was “inactive” each time. Moreover, the Potency in test [2] was 11.4 µM (active) and 13.7 µM (active); in test [3] it was 11.4 µM (active) and 7.7 µM (active); in test [4] it was 11.4 µM (active) and 15.4 µM (active).
As to `CC1=CCC(=C(C)C)CC1`, the Potency entry in test [1], in test [2], in test [3], in test [4], in test [5] and in test [6] was “inactive” in each case.
In the case of `OC[C@@H](O)[C@@H](O)CO`, the Potency entry in test [1], in test [2], in test [3], in test [4], in test [5] and in test [6] was “inactive” throughout.
With `CN1CCC[C@@H]1CCO[C@](C)(c1ccccc1)c1ccc(Cl)cc1`, the Potency result in test [1], in test [5] and in test [6] was “inactive” each time. Besides, the Potency in test [2] was 9.44 µM (active); in test [3] it was 10.6 µM (active); in test [4] it was 21.1 µM (active).
For `CN1CCN(Cc2cc(-c3ccc4[nH]c(=O)oc4c3)co2)[C@@H](c2ccc(F)cc2)C1`, the Potency result in test [1] and in test [6] was “inactive” throughout. Also, the figures for the Potency in test [2], in test [3] and in test [4] were 14.8 µM (active), 16.6 µM (active) and 14.8 µM (active), respectively.
As for `O=C(O)CCN(C1(C(=O)NO)CCCC1)S(=O)(=O)c1ccc(Oc2ccc(F)cc2)cc1`, the Potency entry in test [1], in test [2], in test [3], in test [5] and in test [6] was “inactive” throughout.
As to `CCn1c2ccccc2c2cc([N+](=O)[O-])ccc21`, the Potency entry in test [1], in test [5] and in test [6] was “inactive” each time. The results for the Potency in test [2] and in test [3] were 48.6 µM (active) and 27.3 µM (active), respectively.
Consider `COc1cc(/C=C/c2ccccc2)oc(=O)c1`, for which the Potency entry in test [1], in test [2], in test [3], in test [5] and in test [6] was “inactive” in each case.
On to `CCCCCCCCCCC[C@@H](C[C@@H]1OC(=O)[C@H]1CCCCCC)OC(=O)[C@H](CC(C)C)NC=O`, for which the Potency entry in test [1] and in test [5] was “inactive” each time. In addition, the Potency is 1.06 µM (active) in test [2] and 0.376 µM (active) in test [3].
Consider `CC(=O)CC(=O)Nc1ccc(S(=O)(=O)O)cc1`, for which the Potency entry in test [1], in test [2], in test [3], in test [5] and in test [6] was “inactive” throughout.
As to `O=C1CCc2cc(OCCCCc3nnnn3C3CCCCC3)ccc2N1`, the Potency result in test [1], in test [2], in test [3], in test [5] and in test [6] was “inactive” each time.
Consider `O[C@@H]([C@H](O)[C@H](O)CBr)[C@H](O)CBr`, for which the Potency result in test [1], in test [2], in test [3], in test [5] and in test [6] was “inactive” each time.

The record behind these values is PubChem BioAssay (Tox21).
